CHRM1 agonist – agonists of human M1 muscarinic receptor; activation, % at 3 µM; actives 0.33% (n = 360,000); CHO-K1 hM1, Fluo-8 calcium fluorescence, agonist mode; 0% DMSO, 100% acetylcholine EC100;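 active = activation above the run's mean compound activation plus 3 SD, cut at about 16% in these data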;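 also: peak over basal fluorescence ratio within a 140 s kinetic read after compound addition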
Target sequence (P11229 whole entry, looked up): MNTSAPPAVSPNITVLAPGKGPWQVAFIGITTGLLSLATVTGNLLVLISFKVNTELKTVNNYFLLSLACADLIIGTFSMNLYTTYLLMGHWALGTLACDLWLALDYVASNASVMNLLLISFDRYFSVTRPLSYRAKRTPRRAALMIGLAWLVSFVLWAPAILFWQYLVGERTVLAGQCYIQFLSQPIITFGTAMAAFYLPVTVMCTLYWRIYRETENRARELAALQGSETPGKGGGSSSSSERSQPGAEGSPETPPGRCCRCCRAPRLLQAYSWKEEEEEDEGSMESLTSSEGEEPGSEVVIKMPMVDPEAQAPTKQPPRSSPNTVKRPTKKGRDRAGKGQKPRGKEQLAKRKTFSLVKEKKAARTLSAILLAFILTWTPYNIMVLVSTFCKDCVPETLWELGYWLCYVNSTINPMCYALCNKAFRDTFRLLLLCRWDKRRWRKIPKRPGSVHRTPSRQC
CHO-K1 Ca antag – counter-screen for M1 antagonists: effect in parental CHO-K1 cells | actives 0.6% (n = 360,000) | inhibition, % at 3 µM | ATP-induced calcium, Fluo-8 fluorescence;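 active = inhibition above a per-plate cutoff, the plate's mean sample inhibition plus 3 SD, cut at about 24% in these data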
CHRM1 PAM – positive allosteric modulators of human M1 muscarinic receptor; P11229; CHO-K1 hM1, Fluo-8 calcium fluorescence, ACh EC20; 0% = ACh EC20, 100% = maximal ACh; activation, % at 3 µM; actives 0.088% (n = 360,000); AID 588819; in the data active = activation above about 19%, passing the limit was not always enough
CHRM1 antagonist – antagonists of human M1 muscarinic receptor; actives 1.3% (n = 360,000); CHO-K1 hM1, Fluo-8 calcium fluorescence, ACh EC80 antagonist; P11229; inhibition, % at 3 µM;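 active = percent inhibition above its own plate's cutoff, namely the mean of that plate's compound wells plus 3 SD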;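 also: peak over basal fluorescence ratio during 140 s after agonist addition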
CHO-K1 Ca ag – nonselective activator or artifact in parental CHO-K1 cells; Fluo-8 calcium fluorescence; scaled to maximal ATP response, vehicle zero; actives 0.48% (n = 360,000); activation, % at 3 µM; in the data active = activation above about 15%;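 also: untransfected CHO-K1 host cells lacking M1 receptor as counterscreen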
M1 PAM parental – counter-screen for M1 PAMs: effect in parental CHO-K1 cells | ATP EC20, Fluo-8 calcium fluorescence; 0% at ATP EC20, 100% at ATP max | activation, % at 3 µM | actives 0.02% (n = 360,000);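 active = activation above the run cutoff, the mean activation of all test compounds plus 3 SD, cut at about 40% in these data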;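 also: peak over basal fluorescence ratio in a 140 s read after ATP addition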
Hits are given with their value; 0 = inactive; - = no result given. Hits are enriched below; roughly 2.3% of the tested compounds scored in any of these assays.

SMILES | CHRM1 agonist | CHO-K1 Ca antag | CHRM1 PAM | CHRM1 antagonist | CHO-K1 Ca ag | M1 PAM parental
CCc1nc2ccc(C(=O)NCCCN3CCCC3=O)cn2c1N(C)C(=O)C1CCCCC1 | 0 | 0 | 0 | 0 | 0 | 0
CCN(CC)c1ccc2cc(C(=O)c3cccs3)c(=O)oc2c1 | 131.4 | 39.9 | 0 | 59.7 | 73.8 | 0
CC(=O)Nc1ccc(Cl)c(-c2nc3ncccc3o2)c1 | 0 | 0 | 0 | 0 | 0 | 0
COc1ccc(OC)c(CNc2ncc(-c3cccc([N+](=O)[O-])c3)n2C)c1 | 0 | 0 | 0 | 45 | 0 | 0
Cc1ccc(/C=N/NC(=O)c2nnn(-c3nonc3N)c2-c2cccs2)cc1 | 68.8 | 0 | 0 | 0 | 33.1 | 0
CN(C)CC(c1ccccc1)c1ccccc1 | 0 | 0 | 0 | 0 | 0 | 0
CN(C)c1nc(Nc2ccc(Cl)cc2)nc(OCC#N)n1 | 0 | 27 | 0 | 0 | 0 | 0
CN(c1ccc(Cl)cc1)c1cc2c(c3c1ccn3C)C1CCC2O1 (stereo not given) | 0 | 0 | 0 | 0 | 0 | 0
Cc1ccc([N+](=O)[O-])c(OCCN2C(=O)NC(C)(C)C2=O)c1 | 0 | 0 | 0 | 0 | 0 | 0
COc1ccc(C(=O)CSc2nnc(CNC(=O)c3ccc(S(=O)(=O)N(C)C)cc3)o2)cc1 | 0 | 0 | 0 | 0 | 0 | 0
Cc1ccc(S(=O)(=O)N(C)C[C@H]2OCc3cnnn3CCCC(=O)N([C@@H](C)CO)C[C@H]2C)cc1 | 0 | 0 | 0 | 0 | 0 | 0
CC(C)N(CCNC(=O)C1CCCN(c2ncnc3c2nc2n3CCCCC2)C1)Cc1ccccc1 (stereo not given) | 0 | 0 | 0 | 38 | 0 | 0
NC(=O)COc1ccccc1/C=C1/SC(=O)N(CC(=O)N2CCc3ccccc3C2)C1=O | 0 | 0 | 0 | 0 | 0 | 0
CC(=O)c1ccc(-n2cc(-c3ccc(C(C)(C)C)cc3)[n+]3c2SCCC3)cc1 | 0 | 0 | 0 | 39 | 0 | 0
CCOC(=O)c1cc(CC)sc1NC(=O)c1ccc(N2C(=O)CCC2=O)cc1 | 0 | 0 | 0 | 0 | 0 | 0
O=C(Nc1ccc(S(=O)(=O)N2CCOCC2)cc1)c1cccnc1 | 0 | 0 | 0 | 0 | 0 | 0
COc1ccccc1NC(=O)C(Sc1ccccc1)c1ccccc1 (stereo not given) | 0 | 0 | 0 | 0 | 0 | 0
CC(C)N(C(=O)COC(=O)c1cccnc1Cl)c1ccccc1 | 0 | 0 | 32 | 0 | 0 | 0
COc1ccc(C(C(=O)NCC2CCCO2)N(C(=O)CNC(=O)c2ccco2)c2ccccc2)cc1OC (stereo not given) | 0 | 0 | 0 | 0 | 0 | 0
CS(=O)(=O)N1Cc2cc(C(=O)NCC3CC3)nc(-c3cccc(-c4cccnc4)c3)c2[C@H]1CCO | - | 0 | - | - | 0 | 0
COc1cccc(Nc2ncnc3ccccc23)c1 | 0 | 0 | 0 | 0 | 0 | 0
COc1ccccc1OCC(=O)N1CCN(S(=O)(=O)c2ccc(Cl)cc2)CC1 | 0 | 0 | 0 | 0 | 0 | 0
O=C(c1ccc(OC2CCN(C/C=C/c3ccc(F)cc3)CC2)cc1)N1CCCC1 | 0 | 0 | 0 | 55 | 0 | 0
COc1ccc2c(c1)OC[C@H]1[C@@H]2N2C(=O)CNC(=O)[C@@]2(C)[C@H]1c1ccccc1 | 0 | 0 | 0 | 0 | 0 | 0
O=C(N/N=C/c1ccc(O)cc1O)c1ccc(CN2C(=O)c3cccc4cccc2c34)cc1 | 16 | 0 | 0 | 0 | 0 | 0
SMILES | CHRM1 agonist | CHO-K1 Ca antag | CHRM1 PAM | CHRM1 antagonist | CHO-K1 Ca ag | M1 PAM parental
Cn1c(=O)c2[nH]c(CCCCCCCCc3nc4ccccc4[nH]3)nc2n(C)c1=O | 0 | 0 | 0 | 37.5 | 0 | 0
CC1=C[C@H]2OC(=O)[C@@H](C)[C@H]2C[C@@H]2[C@H]1C[C@@H](O)[C@@]2(C)O | 0 | 0 | 0 | 0 | 0 | 0
COCCNC(=O)c1ccc(N2CC3CC(C2)c2cccc(=O)n2C3)c(NC(=O)c2cc(OC)cc(OC)c2)c1 (stereo not given) | 0 | 0 | 0 | 0 | 0 | 0
Cc1ccc(S(=O)(=O)Cc2cc(F)c([N+](=O)[O-])cc2[N+](=O)[O-])cc1 | 0 | 0 | 0 | 0 | 0 | 0
CC(C)NC(=O)c1ccc(CN2CCc3ccccc3C2)cc1 | 0 | 0 | 0 | 45 | 0 | 0
CC1CCCN(CCCNC(=O)c2ccc3c(c2)N(Cc2ccc(F)cc2)C(=O)c2ccccc2S3=O)C1 (stereo not given) | 0 | 0 | 0 | 42.4 | 0 | 0
CC(C)Cn1c(SC(C)C(=O)NCC2CCCO2)nc2ccc(Cl)cc2c1=O (stereo not given) | 0 | 0 | 0 | 0 | 0 | 0
COc1cc(/C=C2\SC(=Nc3ccc(Cl)c(C(=O)O)c3)NC2=O)c(Br)c(Br)c1O | 51 | 27 | 0 | 0 | 42 | 0
COc1ccc(CNc2ncnc3cc(Cl)ccc23)cc1OC | 0 | 0 | 0 | 0 | 0 | 0
COc1ccc(NS(=O)(=O)c2cccc(C(=O)NCC(c3ccc(OC)cc3)N3CCCC3)c2)cc1 (stereo not given) | 0 | 0 | 0 | 0 | 0 | 0
CN1CCS/C1=C\C=C1/SC(=S)N(CC(=O)O)C1=O | 0 | 0 | 0 | 0 | 40 | 0
CC(=O)Nc1ccc(Nc2ccc3nonc3c2[N+](=O)[O-])cc1 | 0 | 0 | 0 | 0 | 0 | 0
O=C(COc1ccc(Br)cc1CO)Nc1ccc(S(=O)(=O)N2CCCC2)cc1 | 0 | 0 | 0 | 58.3 | 0 | 0
COc1ccc(OCc2cc(C(=O)NCCN3CCCc4ccccc43)no2)c(Cl)c1 | 0 | 0 | 0 | 53 | 0 | 0
Cc1csc(NC(=O)Cc2ccc(Cl)cc2)n1 | 0 | 0 | 0 | 0 | 0 | 0
O=C(NNC(=S)NC(=O)C12CC3CC(CC(C3)C1)C2)c1ccncc1 | 58 | 0 | 0 | 0 | 46 | 0
CCCCCCCCCC[n+]1cccc2c3ccccc3ccc21 | 0 | 40 | 0 | 82 | 18 | 0
Nc1nc2ccc(Cl)cc2cc1C(=O)NCCc1c[nH]c2ccccc12 | - | 0 | - | - | 0 | 0
CC(/C=N/NC(=O)Cn1cnc2ccccc21)=C\c1ccccc1 | 0 | 27.3 | 0 | 0 | 0 | 0
COc1ccc(NC(=O)N/C=C/c2ccccc2)cc1 | 0 | 0 | 0 | 0 | 15.8 | 0
O=C(C[n+]1ccc(Cc2ccccc2)cc1)Nc1ccc([N+](=O)[O-])cc1Cl | 0 | 0 | 0 | 86.2 | 0 | 0
O=C(CNC(=O)c1ccccc1F)N/N=C/c1cn[nH]c1-c1ccccc1 | 0 | 0 | 0 | 41 | 0 | 0
CCCCN(CC)C(=O)c1cc2cc3ccc(OC)cc3nc2o1 | 0 | 25 | 0 | 0 | 0 | 0
CCN(CC)C(CNC(=O)c1cc(=O)[nH]c2ccccc12)c1ccccc1Cl (stereo not given) | 0 | 0 | 0 | 55.5 | 0 | 0
C=C1C(=O)C23C(O)C1CCC2C12COC3(O)C(O)C1C(C)(C)CCC2O (stereo not given) | 0 | 0 | 0 | 0 | 0 | 0
Cn1c(SCc2cccc([N+](=O)[O-])c2)nc2ccccc2c1=O | 0 | 0 | 0 | 36 | 0 | 0
O=C(NCc1ccc(F)cc1)Nc1ccc(Cl)cc1 | 0 | 0 | 0 | 0 | 0 | 0
COc1ccc(/C=N/NC(=O)c2ccc(-c3ccccc3)cc2)cc1O | 0 | 0 | 0 | 0 | 0 | 0
